Test [1] can be described thus: Cell Viability - LYMP2-008 (AID 980). Further: on the % scale 0 is the no-effect control and ±100 the full control effect; nearly all actives have a fitted effect of over 60% in size. The procedure, abridged:
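LYMP2-008 lymphoblastoid cells (2500/well) plated 5 h, then treated 24 h at 37 C in complete medium. Viability read as intracellular ATP by CellTiter-Glo luminescence after 30 min at room temperature; AC50 from Hill fits.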

Test [2] is described as follows: Cell Viability - LYMP2-010 (AID 981). Further: nearly all actives have a fitted effect of over 55% in size. Further: potency means the concentration at half of the fitted maximal effect. Summed up:
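Human lymphoblastoid LYMP2-010 cells (2500/well) treated 24 h at 37 C in complete medium; viability read as intracellular ATP by CellTiter-Glo luminescence. AC50 from Hill fits of concentration-response data; tetraoctylammonium bromide positive control.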

Test [3] is described as follows: Cell Viability - LYMP2-012 (AID 982).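 Further: cellular ATP by luciferase luminescence where a drop means cytotoxicity; cells exposed to compound for one day before reading; nearly all actives have a fitted effect of over 55% in size.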 Further: potency means the concentration at half of the fitted maximal effect.
Test [4] is described as follows: Cell Viability - LYMP2-014 (AID 983). Further: nearly all actives have a fitted effect of over 50% in size. Further: potency means the concentration at half of the fitted maximal effect. Summed up: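 LYMP2-014 human lymphoblastoid cells, 2500/well, treated 24 h at 37 C in complete medium; viability by CellTiter-Glo ATP luminescence after 30 min at room temperature. AC50 from Hill fits of qHTS concentration-response; tetraoctylammonium bromide positive control.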
Test [5] is described as follows: Cell Viability - LYMP2-016 (AID 984). Further: nearly all actives have a fitted effect of over 55% in size. Further: potency means the concentration at half of the fitted maximal effect. Summed up: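 Cells were seeded at 2500 per well and rested 5 hr before a 24 hr compound exposure at 37 C. Viability was then gauged as cellular ATP by luciferase luminescence, with AC50 values fitted to the Hill equation.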
The nature of test [6]: Cell Viability - LYMP2-018 (AID 985). Further: nearly all actives have a fitted effect of over 50% in size. Further: potency means the concentration at half of the fitted maximal effect. Summed up:
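Human lymphoblastoid LYMP2-018 cells, 2500/well, settled 5 hr at 37 C then exposed to compound 24 hr at 37 C; intracellular ATP measured by CellTiter-Glo luminescence. AC50 from Hill-equation concentration-response fits.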

The nature of test [7]: Cell Viability - LYMP2-022 (AID 987). Further: nearly all actives have a fitted effect of over 55% in size. Further: potency means the concentration at half of the fitted maximal effect. The procedure, abridged:
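LYMP2-022 lymphoblastoid cells (2500/well, complete medium) were treated with compounds for 24 hours at 37 C; intracellular ATP was then read by CellTiter-Glo luminescence after 30 min at room temperature. AC50 values were derived from Hill-equation fits.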

The nature of test [8]: Cell Viability - LYMP2-024 (AID 988). Further: nearly all actives have a fitted effect of over 60% in size. Further: potency means the concentration at half of the fitted maximal effect. Summed up: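 Human lymphoblastoid LYMP2-024 cells (2500/well) rested 5 hr, then treated with compound for 24 hr at 37 C in complete medium. Viability was measured as intracellular ATP by CellTiter-Glo luminescence. AC50 values came from Hill-equation fits.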
Test [9] can be described thus: Cell Viability - LYMP1-002 - Assay at 24 hr (AID 993). Further: potency means the concentration at half of the fitted maximal effect. Summed up:
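Human lymphoblastoid LYMP1-002 cells (2500/well) treated 24 h at 37 °C; viability as intracellular ATP by CellTiter-Glo luminescence. Tetraoctylammonium bromide as positive control; AC50 from Hill-equation fits of qHTS concentration-response.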

Test [10] in a line: qHTS Assay for Lipid Storage Modulators (AID 1519; calls by dose curve; on activity change, negative = inhibition: on the % scale 0 is the no-effect control and ±100 the full control effect). To be noted: Drosophila S3 cells, BODIPY lipid droplet/cell ratio, laser cytometry, cells loaded with oleic acid; for activity change, negative = inhibition: at 57.5 µM (top of the series). The procedure, abridged:
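Cells seeded at 5,000 per well were treated with compounds over a concentration series and loaded with oleic acid (400 uM, as added). Lipid droplet fluorescence (488 nm excitation, 500-530 nm channel) was read by laser-scanning cytometry and normalized to 20 uM Triacsin C.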
In general terms: In qHTS, concentration-response curves come from the screen itself.

Test [11] addresses Alpha-galactosidase A (Homo sapiens) (UniProt P06280). In words: Counterscreen for Glucocerebrosidase Inhibitors: qHTS Assay for Human alpha-Galactosidase at pH 4.5 (AID 992). Further: 0% is about no effect. Summed up: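 Enzyme at 2 nM final was combined with compound (0.7 nM to 77 uM) and 80 uM 4-methylumbelliferyl alpha-D-galactopyranoside in 50 mM citric acid, 0.005% Tween-20, pH 4.5. After 20 min at room temperature, fluorescence was read (Ex 365/Em 440 nm); AC50 came from Hill fits.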
(Counterscreens check selectivity or assay interference.)

Test [12] addresses alpha-glucosidase (Oryza sativa, rice) (UniProt Q653V4). In words: Counterscreen for Glucocerebrosidase Inhibitors: qHTS Assay for Rice alpha-Glucosidase at pH 5.0 (AID 997).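 Further: 0% = full activity with enzyme and -100% = basal without enzyme.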 Summed up: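 Rice alpha-glucosidase (4 nM final) with 400 uM 4-methylumbelliferyl-alpha-D-glucopyranoside in citrate buffer pH 5.0, 20 min at room temperature, stopped at pH 10; fluorescence 365/440 nm, compounds 0.7 nM–77 uM, AC50 from Hill fits.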

Test [13] can be described thus: Cell Viability - LYMP1-002 - Assay at 40 hr (AID 994). Further: nearly all actives have a fitted effect of over 60% in size. Further: potency means the concentration at half of the fitted maximal effect. Summed up: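 LYMP1-002 human lymphoblastoid cells (2500/well, complete medium) were treated with compounds for 40 hr at 37 C. Intracellular ATP was measured by CellTiter-Glo luminescence, and AC50 values came from Hill-equation fits of concentration-response data; tetraoctylammonium bromide was the positive control.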

The target in test [14] is DNA repair nuclease/redox regulator APEX1 (Homo sapiens) (UniProt P27695). In words: qHTS Validation Assay for Inhibitors of the Human Apurinic/apyrimidinic Endonuclease 1 (APE1) (AID 1705;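 further: TAMRA fluorescence gain over two minutes as APE1 cuts a quenched THF abasic duplex; on the % scale 0 is the no-effect control and ±100 the full control effect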). Summed up:
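qHTS, 1536-well. APE1 + cpd 15 min RT → 50 nM TAMRA/BHQ-2 THF-abasic dsDNA substrate → kinetic fluorescence, 3 reads/60 s; delta(read3−read1) = reaction progress. No-enzyme buffer = negative control.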

Test [15] is described as follows: Counterscreen for APE1 Inhibitors: Fluorescent Dye Displacement Validation Assay (AID 1707).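 Further: plate controls were ThO with dsDNA and no compound for no effect and ThO without dsDNA for full effect.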 Summed up:
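Thiazole Orange displacement from dsDNA: 250 nM ThO with 50 nM TAMRA-labelled abasic-site (tetrahydrofuran) duplex in 50 mM Tris-HCl pH7.5, 50mM NaCl, 2 mM MgCl2, 0.01% Tween-20. Loss of endpoint fluorescence (ex 480 nm, em 540 nm) flags DNA binders.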

Test [16] addresses Endonuclease 4 (Escherichia coli (strain K12)) (UniProt P0A6C1). Put plainly: Counterscreen for APE1 Inhibitors: qHTS Validation Assay for Inhibitors of Endonuclease IV (AID 1708). Further: on the % scale 0 is the no-effect control and ±100 the full control effect. The procedure, abridged: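 Concentration-response counterscreen run identically to the APE1 assay: 15 min room-temperature preincubation of 2 nM enzyme with compound, reaction started with 50 nM quenched abasic DNA, progress taken from kinetic fluorescence.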

Test [17] can be described thus: qHTS for differential inhibitors of proliferation of Plasmodium falciparum line 7G8 (AID 1815).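 Further: parasite growth measured after three days of incubation; plate controls were vehicle wells for no effect and reference inhibitor wells for full effect.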
Test [18] is described as follows: qHTS for differential inhibitors of proliferation of Plasmodium falciparum line GB4 (AID 1816).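 Further: parasite growth measured after 72 h incubation; 0% = vehicle DMSO and -100% = reference inhibitor.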 The settings on record: Potency: Plasmodium falciparum GB4 proliferation inhibition.
A short description of test [19]: qHTS for differential inhibitors of proliferation of Plasmodium falciparum line 3D7 (AID 1876).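 Further: parasite growth measured after three days of culture; 0% = vehicle wells and -100% = reference inhibitor wells.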
The mark [20] stands for this setting: measured here: cell count channel max response.
Setting [21] is: measured here: lipid channel max response.

Inconclusive results are not listed. Activity calls are given as the source filed them. Unless noted, the call rests on the fitted dose curve; in most records, active means well fitted curve in the direction sought with a large enough effect; inconclusive means small, poorly fitted or top-dose-only effect, or another doubt; inactive means no such curve, though single readings can be large; an effect the other way counts as inactive or inconclusive.

Alpha-galactosidase A (Homo sapiens), sequence (P06280 whole entry, looked up): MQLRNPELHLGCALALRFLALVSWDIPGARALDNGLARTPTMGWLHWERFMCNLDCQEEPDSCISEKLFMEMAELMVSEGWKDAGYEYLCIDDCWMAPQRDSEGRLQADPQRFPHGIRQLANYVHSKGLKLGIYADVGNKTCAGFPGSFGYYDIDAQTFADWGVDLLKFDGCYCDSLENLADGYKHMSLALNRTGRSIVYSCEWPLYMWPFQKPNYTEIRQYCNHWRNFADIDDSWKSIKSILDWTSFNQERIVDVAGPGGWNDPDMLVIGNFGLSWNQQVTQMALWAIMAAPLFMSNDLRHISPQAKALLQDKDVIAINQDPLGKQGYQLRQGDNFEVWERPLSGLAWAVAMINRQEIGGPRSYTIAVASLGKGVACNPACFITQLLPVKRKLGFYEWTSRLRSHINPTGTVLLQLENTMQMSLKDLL
DNA repair nuclease/redox regulator APEX1 (Homo sapiens), sequence (P27695 whole entry, looked up): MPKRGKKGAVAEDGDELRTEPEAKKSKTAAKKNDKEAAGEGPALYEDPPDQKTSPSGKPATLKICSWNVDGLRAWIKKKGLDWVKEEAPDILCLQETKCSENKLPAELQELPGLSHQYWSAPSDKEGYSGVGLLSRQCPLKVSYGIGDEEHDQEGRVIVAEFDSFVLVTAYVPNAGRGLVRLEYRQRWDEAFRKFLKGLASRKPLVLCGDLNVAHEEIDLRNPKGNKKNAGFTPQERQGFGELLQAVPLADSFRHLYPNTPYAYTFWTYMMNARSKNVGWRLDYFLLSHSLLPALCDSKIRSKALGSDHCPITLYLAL

Turning to `COC1=CC(=O)C[C@@H](C)[C@]12Oc1c(Cl)c(OC)cc(OC)c1C2=O`, the Potency entry in [1], in test [2], in [3], in [4], in test [5] and in [6] was “inactive” throughout. Further, the Potency result in test [7], in [8] and in test [9] was “inactive” each time. Further, the activity change, negative = inhibition in test [10] was 14.1% (inactive). For the same molecule, the max response in test [10] (setting [20]) is 4.54%; in [10] (setting [21]), 22.2%.

As to `CN1CCC[C@@H]1c1cccnc1`, the result in test [11] and in test [12] was inactive.

On to `CCCCCCc1ccc(O)cc1O`, for which the Potency result in test [1], in test [2], in test [3], in test [4], in test [5] and in test [6] was “inactive” each time. Besides, the Potency entry in [7], in test [8], in test [9] and in [13] was “inactive” in each case.

As for `COc1cc(-c2ccc(=O)[nH]n2)ccc1OC(F)F`, the molecule was called inactive in test [11], in [12], in test [15] and in test [16]. Also, the Potency entry in test [14], in test [17], in test [18] and in test [19] was “inactive” in each case.

Turning to `O=c1ccc2ccccc2o1`, the Potency result in test [1], in test [2], in test [3], in [4], in test [5] and in test [6] was “inactive” in each case. Besides, the Potency result in test [7], in test [8], in [9] and in [13] was “inactive” each time.

For the molecule `CN=C(NC#N)Nc1ccc(C2=NNC(=O)CC2C)cc1` (centres undefined), the Potency result in test [14], in [18] and in test [19] was “inactive” each time. The molecule was classed as inactive in [15] and in [16].

For the molecule `Nc1ccc(C(=O)O)cc1`, the Potency entry in test [1], in test [2], in [3], in [4], in test [5] and in test [6] was “inactive” throughout. The Potency entry in test [7], in test [8], in test [9] and in test [13] was “inactive” throughout. Besides, the activity change, negative = inhibition in [10] is 6.97% (inactive). The max response stood at 13.3% in test [10] (setting [20]) and 22.6% in test [10] (setting [21]).

Regarding `COc1cccc2c1C(=O)c1c(O)c3c(c(O)c1C2=O)C[C@@](O)(C(=O)CO)C[C@@H]3O[C@H]1C[C@H](N)[C@H](O)[C@H](C)O1`, the Potency in test [2] is 251 nM (active); in test [3], 199 nM (active); in [4] it was 316 nM (active); in [5] it was 251 nM (active); in test [6], 158 nM (active); in test [7], 251 nM (active). Further, the figures for the Potency in test [8], in test [9] and in test [13] were 199 nM (active), 1000 nM (active) and 794 nM (active), respectively.

With `CC(O)C(=O)O` (centres undefined), the Potency result in [1], in test [2], in [3], in test [4], in [5] and in test [6] was “inactive” throughout. The Potency result in test [7], in [8], in [9] and in [13] was “inactive” each time.

Source of the values: PubChem BioAssay (NCATS).
